According to PubChem BioAssay AID1159580 (chemical genetic matrix, 2015):
Where “and” joins values, the source holds several entries; their conditions need not be identical. Identical values can stand only once. Out of some 5,500 compounds screened, about 2,000 (36%) were called active. Inconclusive results (about 18%) are left out. Rule as the data show it: active = normalized growth mostly below about 0.91 (no sharp cut-off); inconclusive = no clear call, values can overlap the other calls; inactive = mostly above about 0.92. This is one part of the list.

Test: chemical genetic growth profiling, strain panel (AID 1159580);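 also: tested at 20 µM; growth read once vehicle control cultures reached saturation at 30 °C; 1 = growth at the plate median or of vehicle wells; lower values mean less growth of the strain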
Details: growth OD

Measured: normalized growth

CC(C)(C)NCC(O)c1cc(O)cc(O)c1 (stereo not drawn)
inactive: S. cerevisiae deletion strains, locus YKL009W, strain mrt4, hits give low values 0.961 | S. cerevisiae deletion strains, locus YKL068W, hits give low values 0.975 | S. cerevisiae deletion strains, locus YKL085W, strain MDH1 (second series), hits give low values 0.967 | S. cerevisiae deletion strains, locus YKL085W, strain MDH1, hits give low values 0.967 | S. cerevisiae deletion strains, locus YKL160W, strain elf1, hits give low values 0.934 | S. cerevisiae deletion strains, locus YKL190W, strain CNB1, hits give low values 0.994 | S. cerevisiae deletion strains, locus YKR001C, strain vps1, hits give low values 0.994 | S. cerevisiae deletion strains, locus YKR026C, strain gcn3, hits give low values 0.983 | S. cerevisiae deletion strains, locus YKR091W, strain srl3, hits give low values 0.978 | S. cerevisiae deletion strains, locus YLL001W, strain dnm1, hits give low values 1 | S. cerevisiae deletion strains, locus YLL026W, hits give low values 0.984 | S. cerevisiae deletion strains, locus YLL041C, strain sdh2, hits give low values 0.993 | S. cerevisiae deletion strains, locus YLR027C, strain aat2, hits give low values 0.987 | S. cerevisiae deletion strains, locus YLR039C, strain RIC1, hits give low values 0.978 | S. cerevisiae deletion strains, locus YLR058C, strain SHM2, hits give low values 0.987 | S. cerevisiae deletion strains, locus YLR102C, strain apc9, hits give low values 0.982 | S. cerevisiae deletion strains, locus YLR113W, strain HOG1, hits give low values 0.981 | S. cerevisiae deletion strains, locus YLR221C, strain rsa3, hits give low values 1.01 | S. cerevisiae deletion strains, locus YLR258W, strain gsy2, hits give low values 0.993 | S. cerevisiae deletion strains, locus YLR262C, strain YPT6 (second series), hits give low values 1 | S. cerevisiae deletion strains, locus YLR262C, strain YPT6, hits give low values 0.979 | S. cerevisiae deletion strains, locus YLR268W, strain sec22, hits give low values 0.951 | S. cerevisiae deletion strains, locus YLR320W, strain mms22, hits give low values 0.981 | S. cerevisiae deletion strains, locus YLR330W, strain CHS5, hits give low values 0.976 | S. cerevisiae deletion strains, locus YLR342W, strain FKS1 (second series), hits give low values 0.99 | S. cerevisiae deletion strains, locus YLR342W, strain FKS1, hits give low values 0.991 | S. cerevisiae deletion strains, locus YLR357W, strain rsc2, hits give low values 0.967 | S. cerevisiae deletion strains, locus YLR370C, strain arc18, hits give low values 0.975 | S. cerevisiae deletion strains, locus YLR371W, strain rom2, hits give low values 0.964 | S. cerevisiae deletion strains, locus YLR384C, strain iki3, hits give low values 0.988 | S. cerevisiae deletion strains, locus YLR418C, strain cdc73, hits give low values 0.996 | S. cerevisiae deletion strains, locus YML016C, strain PPZ1, hits give low values 0.992 | S. cerevisiae deletion strains, locus YML032C, strain rad52, hits give low values 0.99 | S. cerevisiae deletion strains, locus YML120C, strain ndi1, hits give low values 0.967 | S. cerevisiae deletion strains, locus YML124C, strain tub3, hits give low values 0.983 | S. cerevisiae deletion strains, locus YMR058W, strain fet3, hits give low values 1 | S. cerevisiae deletion strains, locus YMR078C, strain ctf18, hits give low values 0.976 | S. cerevisiae deletion strains, locus YMR125W, strain sto1, hits give low values 0.959 | S. cerevisiae deletion strains, locus YMR129W, hits give low values 0.969 | S. cerevisiae deletion strains, locus YMR205C, strain PFK2, hits give low values 0.984 | S. cerevisiae deletion strains, locus YMR223W, strain ubp8, hits give low values 1.02 | S. cerevisiae deletion strains, locus YMR231W, strain pep5, hits give low values 0.98 | S. cerevisiae deletion strains, locus YMR263W, strain SAP30, hits give low values 0.984 | S. cerevisiae deletion strains, locus YMR307W, strain GAS1, hits give low values 1.04 and 0.986 | S. cerevisiae deletion strains, locus YNL067W, strain RPL9B, hits give low values 0.985 | S. cerevisiae deletion strains, locus YNL071W, strain lat1, hits give low values 0.995 | S. cerevisiae deletion strains, locus YNL128W, strain TEP1, hits give low values 1.01 | S. cerevisiae deletion strains, locus YNL175C, strain NOP13, hits give low values 0.995 | S. cerevisiae deletion strains, locus YNL183C, strain NPR1, hits give low values 0.943 | S. cerevisiae deletion strains, locus YNL197C, strain WHI3, hits give low values 1 | S. cerevisiae deletion strains, locus YNL209W, strain ssb2, hits give low values 0.989 | S. cerevisiae deletion strains, locus YNL224C, strain SQS1, hits give low values 1.01 | S. cerevisiae deletion strains, locus YNL233W, strain BNI4, hits give low values 0.993 | S. cerevisiae deletion strains, locus YNL248C, strain rpa49, hits give low values 0.923 | S. cerevisiae deletion strains, locus YNL271C, strain bni1, hits give low values 0.985 | S. cerevisiae deletion strains, locus YNL298W, strain CLA4, hits give low values 0.979 | S. cerevisiae deletion strains, locus YNL307C, strain MCK1, hits give low values 0.975 | S. cerevisiae deletion strains, locus YNL322C, strain KRE1 (second series), hits give low values 0.953 | S. cerevisiae deletion strains, locus YNL322C, strain KRE1, hits give low values 0.979 | S. cerevisiae deletion strains, locus YNR049C, strain mso1, hits give low values 0.983 | S. cerevisiae deletion strains, locus YNR052C, strain pop2, hits give low values 0.983 | S. cerevisiae deletion strains, locus YOL006C, strain TOP1, hits give low values 1.06 | S. cerevisiae deletion strains, locus YOL012C, strain htz1 0.966 | S. cerevisiae deletion strains, locus YOL147C, strain pex11, hits give low values 0.969 | S. cerevisiae deletion strains, locus YOR001W, strain rrp6, hits give low values 1.01 | S. cerevisiae deletion strains, locus YOR061W, strain CKA2, hits give low values 1 | S. cerevisiae deletion strains, locus YOR069W, strain VPS5, hits give low values 0.986 | S. cerevisiae deletion strains, locus YOR070C, strain gyp1, hits give low values 0.986 | S. cerevisiae deletion strains, locus YOR080W, strain dia2, hits give low values 0.996 | S. cerevisiae deletion strains, locus YOR083W, strain WHI5 (second series), hits give low values 0.987 | S. cerevisiae deletion strains, locus YOR083W, strain WHI5, hits give low values 0.908 | S. cerevisiae deletion strains, locus YOR106W, strain vam3, hits give low values 0.933 | S. cerevisiae deletion strains, locus YOR136W, strain idh2, hits give low values 0.992 | S. cerevisiae deletion strains, locus YOR144C, strain elg1, hits give low values 0.989 | S. cerevisiae deletion strains, locus YOR184W, strain ser1, hits give low values 0.991 | S. cerevisiae deletion strains, locus YOR231W, strain MKK1, hits give low values 1.01 | S. cerevisiae deletion strains, locus YOR265W, strain rbl2, hits give low values 0.992 | S. cerevisiae deletion strains, locus YOR270C, strain vph1, hits give low values 0.932 | S. cerevisiae deletion strains, locus YOR290C, strain snf2, hits give low values 0.967 | S. cerevisiae deletion strains, locus YOR316C, strain cot1, hits give low values 0.982 | S. cerevisiae deletion strains, locus YPL051W, strain arl3, hits give low values 0.968 | S. cerevisiae deletion strains, locus YPL055C, strain LGE1, hits give low values 1.01 and 0.983 | S. cerevisiae deletion strains, locus YPL078C, strain atp4, hits give low values 0.944 | S. cerevisiae deletion strains, locus YPL106C, strain sse1, hits give low values 0.97 | S. cerevisiae deletion strains, locus YPL240C, strain hsp82, hits give low values 1.01 | S. cerevisiae deletion strains, locus YPL241C, strain CIN2, hits give low values 0.987 | S. cerevisiae deletion strains, locus YPL256C, strain CLN2, hits give low values 0.959 | S. cerevisiae deletion strains, locus YPR119W, strain clb2, hits give low values 0.975 | S. cerevisiae deletion strains, locus YPR141C, strain kar3, hits give low values 0.976 | S. cerevisiae deletion strains, locus YPR163C, strain tif3, hits give low values 0.978 | S. cerevisiae deletion strains, locus YPR167C, strain met16, hits give low values 0.974 | S. cerevisiae deletion strains, strain wtn01, hits give low values 0.99 | S. cerevisiae strains, strain wild type, hits give low values 0.993
